This note sets out measurements from PubChem BioAssay (NCI).

Among the test systems are SR leukemia; RPMI-8226 leukemia; OVCAR-8 ovarian; OVCAR-5 ovarian; OVCAR-4 ovarian; SK-OV-3 ovarian; IGROV1 ovarian; OVCAR-3 ovarian; HS 578T breast; NCI/ADR-RES ovarian; T-47D breast; BT-549 breast; SW-620 colon; MCF7 breast; HCT-116 colon; HCC-2998 colon; KM12 colon; MDA-MB-435 melanoma.
What all share (experiment): NCI-60 one-dose screen, 48 h (100 = growth as untreated, 0 = no growth, -100 = all killed)
What all share (conditions): 10 µM unless noted

Molecules are shown by their SMILES. The panel holds about 83,000 compounds, 20% with a hit somewhere; the sample as a whole holds those more often.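 Growth was measured after 48 h exposure to one concentration of compound in 96-well plates. Values under 10 count as active.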 Values without a mark were called inactive. The source made the active and inactive calls.

Consider `COc1ccc2c(c1)oc1c(C)c3c(c(C)c12)C(=O)N(CCN1CCOCC1)C3=O`, for which the growth in the assay on SR leukemia is 85.8%; in the assay on RPMI-8226 leukemia it was 92.2%; with OVCAR-8 ovarian it was 92%; in the assay with OVCAR-5 ovarian, 92.6%; with OVCAR-4 ovarian it was 103%; with SK-OV-3 ovarian, 114%. Besides, the growth is 91.4% in the assay with IGROV1 ovarian; 106% with OVCAR-3 ovarian; 102% in the assay on HS 578T breast; 104% in the assay on NCI/ADR-RES ovarian; 106% with T-47D breast; 97.6% in the assay on BT-549 breast. Further, the growth in the assay with SW-620 colon is 93%; in the assay on MCF7 breast, 109%; with HCT-116 colon it was 83%; with HCC-2998 colon, 111%; in the assay on KM12 colon, 96.1%.

Consider `O=S(=O)(Nc1ccc(-n2cnc3cc(-c4ccc(O)cc4)ccc32)cc1)c1ccccc1`, for which the growth in the assay with SR leukemia was 78%; in the assay on RPMI-8226 leukemia it was 69.1%; with OVCAR-8 ovarian, 84.4%; in the assay on OVCAR-5 ovarian, 111%; with OVCAR-4 ovarian it was 74.1%; in the assay on SK-OV-3 ovarian, 127%. The growth in the assay on IGROV1 ovarian was 91.4%; in the assay with OVCAR-3 ovarian it was 95.8%; in the assay on HS 578T breast, 97.3%; in the assay on NCI/ADR-RES ovarian, 91.9%; in the assay on T-47D breast, 9.89% (active); in the assay with BT-549 breast, 94.3%. The growth with MDA-MB-435 melanoma was 98.5%; with MCF7 breast, 87.9%; with HCT-116 colon, 90.3%; in the assay on HCC-2998 colon it was 115%; with KM12 colon, 54.6%.

In the case of `CN1CCN(c2ccc(NC3=C(Cl)C(=O)c4ncccc4C3=O)cc2C(F)(F)F)CC1`, the growth is 9.03% (active) in the assay with SR leukemia; -4.52% (active) in the assay on RPMI-8226 leukemia; 30.4% in the assay on OVCAR-8 ovarian; 100% in the assay with OVCAR-5 ovarian; -96.8% (active) in the assay on OVCAR-4 ovarian; 84.9% in the assay on SK-OV-3 ovarian. Besides, the growth with IGROV1 ovarian was -37.6% (active); in the assay on OVCAR-3 ovarian, -82.9% (active); in the assay with HS 578T breast, 92.9%; with NCI/ADR-RES ovarian it was 81.9%; in the assay with T-47D breast, -19.7% (active); in the assay with BT-549 breast, 89.8%. Moreover, the growth in the assay with SW-620 colon is -53% (active); in the assay with MCF7 breast, -49.1% (active); in the assay on HCT-116 colon, -57.3% (active); in the assay on HCC-2998 colon, 105%; with KM12 colon, 105%.

Regarding `C=C(C)[C@@H]1CC[C@]2(C(=O)N3CCN(C)CC3)CC[C@]3(C)[C@H](CC[C@@H]4[C@@]5(C)CC[C@H](OCCC#N)C(C)(C)[C@@H]5CC[C@]43C)[C@@H]12`, the growth was 3.86% (active) in the assay on SR leukemia; 29.7% with RPMI-8226 leukemia; 6.81% (active) in the assay with OVCAR-8 ovarian; 129% with OVCAR-5 ovarian; 48.8% with OVCAR-4 ovarian; 109% in the assay with SK-OV-3 ovarian. Moreover, the growth with IGROV1 ovarian is 98.2%; in the assay with OVCAR-3 ovarian it was 103%; in the assay on HS 578T breast it was 104%; in the assay with NCI/ADR-RES ovarian it was 45.8%; in the assay with T-47D breast, 91.7%; in the assay with BT-549 breast it was 107%. The growth with SW-620 colon was 7.33% (active); in the assay with MCF7 breast it was 77.7%; with HCT-116 colon, 44.4%; with HCC-2998 colon, 102%; in the assay on KM12 colon, 48.2%.

For `CNCCn1c(=O)c2cc(OC)c(OC)cc2c2ccc3cc4c(cc3c21)OCO4`, the growth with SR leukemia was -22.4% (active); in the assay with RPMI-8226 leukemia, -27.6% (active); with OVCAR-8 ovarian it was 10.2%; in the assay with OVCAR-5 ovarian, 4.57% (active); in the assay on OVCAR-4 ovarian, -10.9% (active); in the assay on SK-OV-3 ovarian, -0.269% (active). The growth with IGROV1 ovarian was 0.994% (active); with OVCAR-3 ovarian it was -6.33% (active); in the assay on HS 578T breast, 4.39% (active); in the assay with NCI/ADR-RES ovarian it was 4.99% (active); with T-47D breast, 6.22% (active); with BT-549 breast, -19.8% (active). In addition, the growth in the assay with MDA-MB-435 melanoma is -61% (active); with MCF7 breast, 7.12% (active); in the assay with HCT-116 colon it was 2.87% (active); with HCC-2998 colon, -51.6% (active); in the assay with KM12 colon it was 3.17% (active).

In the case of `Cc1c(C(=O)NCCC(=O)NO)sc2ncnc(Nc3ccc(F)c(Cl)c3)c12`, the growth in the assay on SR leukemia was 111%; in the assay on RPMI-8226 leukemia, 110%; with OVCAR-8 ovarian, 101%; in the assay on OVCAR-5 ovarian it was 108%; in the assay on OVCAR-4 ovarian it was 109%; in the assay with SK-OV-3 ovarian, 129%. The growth in the assay with IGROV1 ovarian was 106%; with OVCAR-3 ovarian, 107%; with HS 578T breast, 103%; in the assay on NCI/ADR-RES ovarian, 101%; in the assay on T-47D breast, 107%; with BT-549 breast it was 114%. For the same compound, the growth in the assay with SW-620 colon was 101%; in the assay with MCF7 breast, 95.2%; in the assay with HCT-116 colon, 107%; in the assay with HCC-2998 colon it was 105%; in the assay with KM12 colon, 104%.

Regarding `CCN(CC)CCn1c(=O)c2cc(OC)c(OC)cc2c2ccc3cc4c(cc3c21)OCO4`, the growth in the assay with SR leukemia was -14.9% (active); with RPMI-8226 leukemia, 3.16% (active); in the assay with OVCAR-8 ovarian it was 53.2%; with OVCAR-5 ovarian, 64.9%; in the assay on OVCAR-4 ovarian, 66.4%; in the assay with SK-OV-3 ovarian, 32.8%. In addition, the growth in the assay with IGROV1 ovarian was 29%; in the assay on OVCAR-3 ovarian, 62.4%; in the assay with HS 578T breast, 64.3%; in the assay on NCI/ADR-RES ovarian, 29.9%; in the assay on T-47D breast it was 39.1%; in the assay on BT-549 breast, 26.2%. In addition, the growth was 50.4% in the assay on MDA-MB-435 melanoma; 16.1% with MCF7 breast; 8.5% (active) with HCT-116 colon; 74.9% in the assay on HCC-2998 colon; 41.9% with KM12 colon.

For the compound `O=C(/C=C/c1ccc(F)cc1)c1ccc(NC(=O)N2CCN(c3cc4c(cc3F)c(=O)c(C(=O)O)cn4C3CC3)CC2)cc1`, the growth with SR leukemia was 71.9%; with RPMI-8226 leukemia, 98.6%; in the assay with OVCAR-8 ovarian, 90.8%; in the assay with OVCAR-5 ovarian, 96.9%; in the assay with OVCAR-4 ovarian, 98.2%; in the assay on SK-OV-3 ovarian it was 99.4%. Besides, the growth with IGROV1 ovarian is 89.5%; in the assay with OVCAR-3 ovarian it was 97.6%; with HS 578T breast, 90.3%; in the assay with NCI/ADR-RES ovarian, 100%; with T-47D breast it was 93.6%; in the assay with BT-549 breast, 75.7%. The growth in the assay on SW-620 colon was 92%; in the assay with MCF7 breast, 96.9%; in the assay on HCT-116 colon, 57.1%; in the assay with HCC-2998 colon, 103%; in the assay with KM12 colon it was 100%.

On to `COc1cc2c(=O)n(CCN)c3c4cc5c(cc4ccc3c2cc1OC)OCO5`, for which the growth in the assay on SR leukemia was -26% (active); in the assay with RPMI-8226 leukemia, -41.7% (active); with OVCAR-8 ovarian, -49.9% (active); in the assay on OVCAR-5 ovarian, -76.9% (active); with OVCAR-4 ovarian, -76% (active); in the assay on SK-OV-3 ovarian, 16.6%. Moreover, the growth with IGROV1 ovarian was -75.6% (active); in the assay with OVCAR-3 ovarian, -79.3% (active); in the assay with HS 578T breast, 25.8%; with NCI/ADR-RES ovarian, -37.3% (active); in the assay on T-47D breast it was 27.1%; with BT-549 breast, 35.2%. Also, the growth is -91% (active) in the assay with MDA-MB-435 melanoma; 17.6% in the assay on MCF7 breast; -70.9% (active) in the assay with HCT-116 colon; 44.9% with HCC-2998 colon; -64% (active) in the assay with KM12 colon.
